The list is not random: actives were taken first. Their share in the collection is about 10%.
G9a block: qHTS Assay for Inhibitors of Histone Lysine Methyltransferase G9a; Histone-lysine N-methyltransferase EHMT2 (Homo sapiens), Q96KQ7; G9a H3K9 monomethylation, AlphaScreen, 2 h; Potency, µM (top dose mostly 102 µM), for the others: top-dose activity, negative = inhibition, hits mostly inhibitors; 350,000 compounds, 8.8% hits; AID 504332, 2011; note: potency is the fitted concentration of half-maximal effect; % is set by controls: 0 for no effect and ±100 for the full control effect; nearly all actives have a fitted effect of over 75% in size
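AlphaScreen detection with an anti-monomethyl H3K9 antibody quantified product after a 2 h room-temperature reaction containing 500 nM biotinylated H3K9 peptide, 20 µM SAM and 20 nM enzyme, which had been preincubated 15 min with compound.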
CtBP-E1A inh: qHTS Assay for Inhibitors of the CtBP/E1A Interaction. CtBP / adenovirus E1A interaction (AlphaScreen). AlphaScreen GST-E1A/His-CtBP binding, 1536-well; stronger effect = lower value. activity change, % (no concentration beside the values). 340,000 compounds, 0.49% hits. AID 651724, 2012; in the data active = activity change below about -65%; inconclusive = mostly about -30% to -63%; note: % is set by controls: 0 for no effect and ±100 for the full control effect
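Homogeneous bead-based format: GST-tagged E1A captured on glutathione donor beads, His-tagged CtBP on nickel acceptor beads; compounds precede bead addition by 2 h at 37 °C.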
JMJD2A Tudor inh: qHTS Assay for Inhibitors of JMJD2A-Tudor Domain; Potency, µM (doses to about 114 µM), for inactives: at the top dose activity change, negative = inhibition, actives largely listed as inhibitors; AlphaScreen JMJD2A-Tudor / H3K4me3 peptide binding; Lysine-specific demethylase 4A (Homo sapiens), O75164; 390,000 compounds, 4.4% hits; note: potency is the fitted concentration of half-maximal effect; % is set by controls: 0 for no effect and ±100 for the full control effect; nearly all actives have a fitted effect of over 50% in size
HP1b binding inh: HTS for Inhibitors of HP1-beta Chromodomain Interactions with Methylated Histone Tails; Chromobox protein homolog 1 (Homo sapiens), P83916; AlphaScreen HP1-beta / biotin-H3K9me3 peptide binding; Potency, µM (titrated, usually from 114 µM), without a hit: top-dose activity change, negative = inhibition, hits mostly inhibitors; 390,000 compounds, 0.56% hits; AID 540317, 2011; note: potency is the fitted concentration of half-maximal effect; nearly all actives have a fitted effect of over 70% in size
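AlphaScreen: HP1-beta (50 nM) preformed 30 min with biotin-H3(1-18)K9me3 peptide (50 nM) in PBS pH 7.4, 0.01% Tween-20. Compound added for 30 min at RT, then streptavidin donor/nickel chelate acceptor beads (10 ug/mL) for 30 min.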
BAZ2B block: qHTS Assay for Inhibitors of BAZ2B. AlphaScreen BAZ2B-H3K14Ac peptide displacement. Potency, µM (series often up to 114 µM), for the others: at the highest dose activity change, negative = inhibition, usual class: inhibitors. 360,000 compounds, 4.4% hits; note: potency is the fitted concentration of half-maximal effect; % is set by controls: 0 for no effect and ±100 for the full control effect; nearly all actives have a fitted effect of over 60% in size
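AlphaScreen displacement of biotin-H3(5-23)K14Ac peptide (50 nM final) from BAZ2B (50 nM final) in PBS pH 7.4, 0.01% Tween-20; complex preformed 30 min RT, then compounds (top 110 uM) 30 min RT, beads 20 min dark.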
Six1-Eya2 inh: qHTS Assay for Inhibitors of the Six1/Eya2 Interaction. Homeobox protein SIX1 (Homo sapiens) + Protein phosphatase EYA2 (Homo sapiens), …. AlphaScreen GST-Six1/His-Eya2 binding, biochemical; stronger effect = lower value. activity change, % (concentration not given with the values). 360,000 compounds, 0.56% hits. AID 651725, 2012; in the data active = activity change below about -65%; inconclusive = mostly about -30% to -63%; note: % is set by controls: 0 for no effect and ±100 for the full control effect
Target sequence (O00167 whole entry, looked up): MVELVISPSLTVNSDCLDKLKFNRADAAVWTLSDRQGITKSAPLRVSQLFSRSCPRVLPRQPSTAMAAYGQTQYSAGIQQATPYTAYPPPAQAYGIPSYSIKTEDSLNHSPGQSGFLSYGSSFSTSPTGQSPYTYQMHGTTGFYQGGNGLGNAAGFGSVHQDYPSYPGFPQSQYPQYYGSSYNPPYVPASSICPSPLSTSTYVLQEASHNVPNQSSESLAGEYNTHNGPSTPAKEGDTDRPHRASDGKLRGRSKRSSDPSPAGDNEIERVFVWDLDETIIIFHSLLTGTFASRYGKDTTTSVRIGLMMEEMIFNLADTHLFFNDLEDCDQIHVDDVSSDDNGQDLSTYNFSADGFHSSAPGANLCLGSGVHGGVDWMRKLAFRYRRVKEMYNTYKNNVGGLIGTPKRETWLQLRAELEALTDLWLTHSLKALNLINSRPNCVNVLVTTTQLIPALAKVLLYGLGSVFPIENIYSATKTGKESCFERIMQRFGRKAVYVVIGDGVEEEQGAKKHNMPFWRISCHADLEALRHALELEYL
Target sequence (Q15475 whole entry, looked up): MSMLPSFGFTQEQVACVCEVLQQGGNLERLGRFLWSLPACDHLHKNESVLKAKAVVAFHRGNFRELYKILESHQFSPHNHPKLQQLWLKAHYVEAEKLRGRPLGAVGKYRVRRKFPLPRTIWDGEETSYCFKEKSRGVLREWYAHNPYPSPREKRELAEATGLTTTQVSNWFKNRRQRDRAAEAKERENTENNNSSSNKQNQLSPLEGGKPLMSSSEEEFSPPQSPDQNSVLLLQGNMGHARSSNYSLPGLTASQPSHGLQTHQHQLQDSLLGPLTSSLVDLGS
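Six1/Eya2 binding was read as AlphaScreen signal after compounds were pinned into GST-Six1 plus His-tagged Eya2 (5X stock 250/500 nM) in pH 8.0 Tris/NaCl/TCEP buffer, beads added, then incubated 1 h, 37 C, dark.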
* marks the source's active call; other numbers are inactive results; ? = inconclusive; / = no result given; [ ] = remark or other dose. Unless noted, calls come from the whole dose curve; as a rule, active = well fitted inhibition curve with a large enough effect; inconclusive = small, poorly fitted or top-dose-only effect; inactive = no such curve, though single readings can be large or run the other way.

SMILES	G9a block	CtBP-E1A inh	JMJD2A Tudor inh	HP1b binding inh	BAZ2B block	Six1-Eya2 inh
Cc1cc(NS(=O)(=O)c2ccc(NC(=O)c3ccco3)cc2)nc(C)n1	?	0	-22%	41%	6%	-4
COc1cc(CNC(=O)c2cc(-c3ccc(OC)cc3C)n[nH]2)cc(OC)c1	/	1	/	/	/	-11
CCCCOC(=O)c1ccc(OC(=O)c2sc3ncn(Cc4ccccc4Cl)c(=O)c3c2C)cc1	1%[59 µM]	/	-2%	11%	2%	/
CCOC(=O)c1c(NC(=O)CSc2nc3ccccc3[nH]2)sc2c1CC(C)(C)NC2(C)C	40µM*	-6	-33%	-3%	-6%	-8
O=C(NNS(=O)(=O)c1ccccc1)c1cccc(F)c1	8%[0.501 µM]	/	8%	46%	56µM*	4
Cc1cccc2nc(C(F)(F)F)nc(=O)n12	/	-1	-9%	25%	-21%	11
CCC1(CC)NC(=O)N(CC(=O)Nc2ccc(C)cc2C)C1=O	/	16	0%	16%	/	3
COc1cc(-c2cc(-c3ccccc3)nc(SCC(=O)O)c2C#N)cc(OC)c1OC	50µM*	0	-8%	-18%	0%	-13
CC1(OC(=O)c2cccs2)C(=O)C=C2C=C3CCCN3C=C2C1=O (stereo not drawn)	-37%[59 µM]	-5	56µM*	?	45µM*	-10
CCOC(=O)N1CCN(C(=O)CSc2nc(-c3cccc(C)c3)ns2)CC1	32µM*	2	32µM*	-5%	-5%	2
CCN(CC)c1ccc(S(=O)(=O)N2CCOCC2)cc1NC(=O)COC(=O)/C=C/c1ccc(C)o1	45µM*	0	-24%	6%	-29%	-15
CCCCCSc1nc2sc3c(c2c(=O)n1-c1ccccc1)CCN(C(C)=O)C3	?	/	-27%	3%	-17%	/
O=C(Nc1cccc(NC(=O)c2cncc(Br)c2)c1)c1cncc(Br)c1	45µM*	2	-9%	44%	-4%	0
OC(CNCC1COc2ccccc2O1)COCc1cccs1 (stereo not drawn)	8.9µM*	3	1.6µM*	-51%	89µM*	3
CCOC(=O)c1cnc2c(-c3ccc(Cl)cc3)cnn2c1C	33%	17	14%	54%	1%	1
CC(C)c1ccc(NC2CCCN(C(=O)c3cnsn3)C2)cc1 (stereo not drawn)	35µM*	1	-23%	1%	?	-18
COc1cc2c(cc1OC)-c1n[nH]c(=S)n1C(C)(C)C2	4µM*	-11	40µM*	41%	-3%	5
CC(=O)NCCCN(Cc1ccc(Cl)c(Cl)c1)c1ccc(Br)cn1	/	/	-17%	20%	/	/
COc1ccc(Cn2ccnc2SCC(=O)Nc2ccccc2OC)cc1	45µM*	-2	?	-9%	?	-7
COc1cccc(Cn2c(=O)cc(C)c3c(C)nn(C)c32)c1	37%[59 µM]	/	79%	156%	146%	/
CC(=O)c1ccc(Sc2ccc(C(C)=O)cc2)cc1	3%[59 µM]	1	10%	40%	2%	21
Cc1cccc(Nc2nc(-c3ccccn3)cs2)n1	?	?	?	43%	20µM*	?
CCOC(=O)C1(C)CCCN1C(=O)c1cncc(Br)c1 (stereo not drawn)	/	0	/	/	/	4
CCCSCCCNC(=O)c1ccc(Cn2c(=O)c3cccn3c3cccnc32)cc1	10%[59 µM]	/	10%	39%	2%	/
Cc1cccc(C(=O)N2CCCC(N3CCN(c4ccccc4)CC3)C2)n1 (stereo not drawn)	-7%	2	1%	23%	-13%[57.1 µM]	0
SMILES	G9a block	CtBP-E1A inh	JMJD2A Tudor inh	HP1b binding inh	BAZ2B block	Six1-Eya2 inh
CC(=O)c1cccc(S(=O)(=O)NCC2CCCCC2)c1	12%[59 µM]	13	-8%	18%	8%	8
CCCNC(=S)Nc1ccc(Oc2ccccc2)cc1	-36%[59 µM]	-5	-5%	1%	-5%	-4
Cc1cnc(NC(=O)CN2C(=O)C3CC=CCC3C2=O)s1 (stereo not drawn)	6%[59 µM]	-8	56µM*	5%	/	0
CCOC(=O)c1c(C)c(C(=O)N2CCN(C(=O)c3ccco3)CC2)c(C)n1C	-49%[59 µM]	-8	-14%	2%	-36%	-1
O=C1CS(=O)(=O)C2(C(=O)N(Cc3cccc(F)c3)c3ccccc32)N1c1ccccc1 (stereo not drawn)	?	/	-20%	13%	-4%[57.1 µM]	/
O=C(CCN1C(=O)/C(=C/c2cccs2)SC1=S)Nc1ccc(O)cc1	-8%	-3	-1%	14%	-3%	-1
CC1(C)OC2C(CO)OC(n3cnc4c(=S)nc[nH]c43)C2O1 (stereo not drawn)	8.9µM*	4	?	?	50µM*	-4
Cc1ccc(C)c(/C(O)=C2\C(=O)C(=O)N(Cc3cccnc3)C2c2cccnc2)c1 (stereo not drawn)	?	-1	-22%	17%	79µM*	1
O=C(O)CN1C(=O)/C(=C\c2ccccc2OCc2ccc(F)cc2)SC1=S	50µM*	-1	?	-11%	-34%	0
COc1ccc(-c2nc3cc(C(C)C)ccc3o2)cc1NC(=O)c1ccccc1[N+](=O)[O-]	7%[59 µM]	/	-6%	26%	-19%	/
CCOc1ccc(NS(=O)(=O)c2ccc(N)cc2)cc1	1%	-4	-10%	9%	7%	4
CS(=O)(=O)c1ccc(N2CCN(c3ccccn3)CC2)c([N+](=O)[O-])c1	?	-17	-25%	-8%	-26%	-12
Cc1sc2nc(C3CC3)nc(SCC(=O)NCc3ccco3)c2c1C	50µM*	11	-15%	26%	-13%	-9
O=C1/C(=C/c2cccnc2)SC(=S)N1c1ccccc1	?	/	-4%	28%	8%	3
O=C(/C=C\c1ccccc1)Oc1cccc2cccnc12	23%	/	3%	40%	40µM*	-67*
Cc1ncc(CO)c(/C=N/NC(=O)c2cc3c(s2)CCCC3)c1O	11%[12.7 µM]	/	56µM*	15%	50µM*	-88*
Cc1ccn2cc(C(=O)Nc3cccc(C(=O)NC4CC4)c3)nc2c1	?	-9	-11%	4%	-36%	-9
CC[N+](C)(CC)CCC/C(=N/O)C(O)(c1ccccc1)c1ccccc1	50µM*	2	?	12%	-21%	5
COC(=O)c1ccsc1NC(=O)CN1CCN(Cc2ccc3c(c2)OCO3)CC1	-3%	43	-30%	15%	-1%	0
COC(=O)[C@H]1CN(C(=O)c2ccccc2)C(=O)N1	/	8	-7%	22%	-7%[57.1 µM]	1
